From PubChem
Tau fluor cs – counter-screen for tau fibril formation inhibitors; tau K18 P301L Alexa594 fluorescence, heparin fibrillization; Potency, µM (doses to about 57.7 µM), for the others: at the top dose activity change, negative = decrease; 280,000 tested, 0.93% active; further: potency means the concentration at half of the fitted maximal effect; nearly all actives have a fitted effect of over 55% in size
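Human tau K18 P301L (15 uM unlabeled, 0.24 uM Alexa 594-labeled) in 100 mM sodium acetate pH 7 with 20 uM heparin, 6 hr at 37 C. ThT 30 uM added, 1 hr ambient; Alexa 594 FP and total fluorescence read at 555/632 nm.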
KDM4E inh – blocks human JMJD2E demethylase activity | 230,000 tested, 1.6% active | AID 2147 | Potency, µM (titrated, usually from 57.1 µM), for inactives: at the top dose activity change, negative = inhibition, most hits filed as inhibitors | B2RXH2 | JMJD2E catalytic domain, FDH-coupled NADH fluorescence (FDH is formaldehyde dehydrogenase);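 further: potency means the concentration at half of the fitted maximal effect; 0% = wells with enzyme and -100% = buffer wells without enzyme; nearly all actives have a fitted effect of over 50% in size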
Target sequence (B2RXH2 1-337 limits assumed): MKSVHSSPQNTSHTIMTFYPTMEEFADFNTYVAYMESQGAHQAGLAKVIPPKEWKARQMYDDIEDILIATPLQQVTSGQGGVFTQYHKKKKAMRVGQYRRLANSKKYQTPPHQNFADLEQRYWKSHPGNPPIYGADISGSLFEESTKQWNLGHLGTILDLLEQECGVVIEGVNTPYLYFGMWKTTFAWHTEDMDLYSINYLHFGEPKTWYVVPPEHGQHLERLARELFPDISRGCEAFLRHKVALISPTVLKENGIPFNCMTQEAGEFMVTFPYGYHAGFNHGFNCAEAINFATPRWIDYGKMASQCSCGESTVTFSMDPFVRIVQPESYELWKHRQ
PNC inhibitor – blocks assembly of the perinucleolar compartment. activity change (PNC), negative = inhibition, % at 10 µM. PC3M PTB-GFP, PNC prevalence imaging, 16 h; stronger effect = lower value. 140,000 tested, 3.1% active. AID 2417;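 active means readout at or below -70, meaning at least 70% loss of cells showing the perinucleolar compartment, a nuclear body marking cancer cells; inconclusive means readout between -30 and a set limit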;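 further: plate controls were DMSO wells for no effect and camptothecin positive control wells for full effect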
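Read-out is percentage of cells bearing a perinucleolar compartment, from automated 20x imaging of fixed, Hoechst-stained PC3M PTB-GFP cells. Cells were seeded 4 h, then exposed 16 h to compound (23 nl of library stock) in duplicate plates.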
NPSR antag – neuropeptide S receptor (human) antagonism, cAMP | Potency, µM (top dose mostly 38.3 µM), for inactives: top-dose activity change, negative = inhibition, actives largely listed as inhibitors | AID 1461 | 220,000 tested, 1% active | CHO-NPSR cells, cAMP TR-FRET, antagonist mode | Q6W5P4; further: potency means the concentration at half of the fitted maximal effect; nearly all actives have a fitted effect of over 50% in size
Target sequence (Q6W5P4 whole entry, looked up): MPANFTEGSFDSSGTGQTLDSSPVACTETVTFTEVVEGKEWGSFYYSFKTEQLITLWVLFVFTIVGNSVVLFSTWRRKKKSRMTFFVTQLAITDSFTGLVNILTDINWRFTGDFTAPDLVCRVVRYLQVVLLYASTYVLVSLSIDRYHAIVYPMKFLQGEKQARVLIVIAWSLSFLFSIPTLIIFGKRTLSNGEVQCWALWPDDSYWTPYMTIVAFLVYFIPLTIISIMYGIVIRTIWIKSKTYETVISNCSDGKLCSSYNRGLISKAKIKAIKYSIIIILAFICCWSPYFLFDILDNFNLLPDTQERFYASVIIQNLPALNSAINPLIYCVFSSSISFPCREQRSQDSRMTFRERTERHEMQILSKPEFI
Tau ThT inhib – tau fibrillization inhibition (ThT binding); AID 1460; Potency, µM (doses to about 57.4 µM), inactives show top-dose activity, negative = inhibition, actives largely listed as inhibitors; 270,000 tested, 2.1% active; P10636; recombinant tau K18 P301L (four-repeat tau fragment), heparin-induced fibrillization, ThT fluorescence; further: potency means the concentration at half of the fitted maximal effect; nearly all actives have a fitted effect of over 55% in size
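Recombinant human tau K18 fragment […] carrying P301L, 15 uM unlabeled plus 0.24 uM Alexa 594-labeled, was fibrillized with 20 uM heparin in 100 mM sodium acetate pH 7 for 6 hr at 37 C; 30 uM ThT fluorescence read after 1 hr.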
Tau fibril FP – blocks human tau fibril formation measured by polarization; K18 P301L tau heparin fibrillization, Alexa594 FP, 6 h; Potency, µM (top dose mostly 57.7 µM), for the others: at the top dose activity, negative = inhibition, actives largely listed as inhibitors; 280,000 tested, 0.39% active; AID 1468; further: potency means the concentration at half of the fitted maximal effect; nearly all actives have a fitted effect of over 55% in size
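Human tau K18 […] P301L fragment, 15 uM unlabeled plus 0.24 uM Alexa 594-labeled tau (final), with compound and 20 uM heparin in 100 mM sodium acetate pH 7; 6 hr at 37 C, then Alexa 594 FP read.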
* marks the source's active call; other numbers are inactive results; ? = inconclusive; · = not tested or not shown; [ ] = remark or other dose. In the library only some 5.1% were active in any assay of this set; here they are far more common. Unless noted, the call rests on the fitted dose curve; in most records, active means well fitted curve in the direction sought with a large enough effect; inconclusive means small, poorly fitted or top-dose-only effect, or another doubt; inactive means no such curve, though single readings can be large; an effect the other way counts as inactive or inconclusive. Unless noted, on the % scale 0 is the no-effect control and ±100 the full control effect.

SMILES | Tau fluor cs | KDM4E inh | PNC inhibitor | NPSR antag | Tau ThT inhib | Tau fibril FP
Cc1ccc(C(CC(=O)NCC2(c3ccccc3)CCCC2)c2ccccc2)c(O)c1 (centres undefined) | ? | · | · | · | -13.9% | -13.2%
COc1ccc2nc(Nc3nc4cc5c(cc4s3)OCO5)sc2c1 | 7.94µM*[quencher] | ? | -5.3 | -25.6% | 2.82µM* | 2.2%
COc1cc(-c2csc(C)n2)ccc1O | -0.4% | 3.3% | 26.9 | 5.8%[46.1 µM] | -5.1% | -4.2%
CC(=O)Nc1ccc2nc(NC(=O)c3cccs3)sc2c1 | -6.0% | ? | · | -5.1% | · | -3.8%
CCOC(=O)C1CCN(C(=O)C2CCN(S(=O)(=O)c3c(C)noc3/C=C/c3ccc(C)cc3)CC2)CC1 | -7.6% | · | · | · | -19.9% | -1.3%
Cc1ccc(NCc2cccn2-c2nnc(N3CCC(C(=O)NCc4ccccc4C)CC3)s2)cc1 | -25.8% | · | · | · | ? | 3.5%
Cc1cccc(N2C(=O)CS(=O)(=O)C23C(=O)N(C)c2ccccc23)c1 (centres undefined) | -12.9% | · | · | · | -8.9% | -7.0%
COc1ccc(C)cc1NC(=O)CN(c1ccc(F)cc1)S(C)(=O)=O | -10.4% | 9.9% | -94.1* | -17.6%[46.1 µM] | -2.2% | -3.4%
CN1C(=O)CS/C1=N\NC(=O)COc1cccc2cccnc12 | 11.9%[2.34 µM] | 10.2% | · | -5.2% | 10µM* | -7.4%
CNC(=O)C1CCN(Cc2cc3ccccc3n2Cc2cccc(C)c2)CC1 | -20.2% | · | · | · | -7.0% | -7.6%
COC1=C/C(=C/c2c(N)n3nc(-c4ccc(C)cc4)sc3nc2=O)C=CC1=O | ? | 6.6% | · | 32.8% | 10µM* | 1.3%
Cc1cccc(C(=O)Nc2sc3c(c2C(=O)O)CCCC3)c1 | -14.6% | · | · | · | ? | 8.9%
CSc1cccc(NC(=O)/C=C/c2cccc(Cl)c2)c1 | 12.6µM*[quencher] | ? | -5.8 | -31.4% | 18.5% | ?
CC1=CC(C)(C)n2c(O)c(N=N)c3cc(C)cc1c32 | ? | 7.7% | -4.9 | -8.5% | 28.2µM* | ?
Cc1cccc(NC(=O)N[C@@H](C)C(=O)O)c1 | -2.8% | 6.1% | -113.4* | -2.1%[46.1 µM] | -14.1% | -2.2%
CN(C)c1ccc(/C=C/c2ccc3ccccc3n2)cc1 | ? | 22.4µM* | · | 5.8%[7.67 µM] | ? | 4.0%
CCC1=Nc2cc(C(=O)NCC3CCCO3)ccc2Sc2ccc(Cl)cc21 (centres undefined) | -5.1% | 3.9% | · | -18.0% | -0.9% | 3.6%
CCc1cc2c(cc3c(=O)n(CC(=O)NC4CCC(C)CC4)ncn32)s1 (centres undefined) | 2.7% | · | · | · | 6.1% | -8.1%
COc1cc(/C=N/Nc2ccccn2)ccc1O | -25.9% | -7.2% | · | -3.2% | ? | 1.1%
COC(=O)c1[nH]c2ccc(Br)cc2c1NC(=O)CN1CCCc2ccccc21 | 5.01µM*[quencher] | -23.2% | 57.5 | -27.8%[46.1 µM] | ? | 2.7%
CC1=NC(=O)C(N=Nc2ccccc2C(=O)O)N1c1ccccc1 (centres undefined) | -0.6% | -0.1% | · | 27.1% | 5.01µM* | 10.7%
COc1cccc(Nc2nnc(SCc3nc4ccccc4s3)s2)c1 | 14.1µM*[quencher] | -2.3% | -18.2 | -3.1% | ? | -13.4%
COc1ccccc1NC(=O)C1=C(C)Nc2nc3ccccc3n2C1c1cccc(Br)c1 (centres undefined) | ? | · | · | · | 3.0% | -6.8%
Cc1nn(-c2ccccc2)c2c1cc1c(=O)[nH]c(=O)nc-1n2-c1cccc(Cl)c1 | -7.6% | · | · | · | -5.4% | -7.8%
Cc1ccc2onc(CC(=O)N3CCN(c4cccc(C)c4C)CC3)c2c1 | 6.9% | · | · | · | -2.4% | -4.7%
SMILES | Tau fluor cs | KDM4E inh | PNC inhibitor | NPSR antag | Tau ThT inhib | Tau fibril FP
OC1C=C2CCN3Cc4cc5c(cc4C(C1O)C23)OCO5 (centres undefined) | -18.7% | 25.1µM* | · | · | -13.8% | -8.6%
Nc1ncc(N=Nc2cc(C(=O)O)ccc2Cl)s1 | -27.7% | 25.1µM* | · | -3.7% | 14.1µM* | ?
O=C1C2=CC[C@H]3C(=O)N(C[C@@H]4CCCO4)C(=O)[C@@H]3[C@@H]2[C@H](O)[C@@H]2O[C@H]12 | -29.9%[11.6 µM] | · | · | · | 3.16µM* | ?
O=S(=O)(c1ccc(Cl)cc1Cl)n1ccc2cccnc21 | -9.9% | -3.6% | · | -13.9% | -9.3% | -4.5%
N#Cc1c(NC(=O)CSc2ncn[nH]2)sc2c1CCCCC2 | -28.4% | -4.0% | -116.6* | 3.3%[46.1 µM] | -15.5% | -13.1%
COC(=O)C1CCN(c2nc3ccccc3nc2C(C#N)C(=O)OCC(C)C)CC1 (centres undefined) | -18.5% | -8.8% | -83.3* | ? | ? | -3.8%
Cn1c(C(O)C(O)c2ccccc2)nc2ccccc21 (centres undefined) | 2.2% | ? | · | 5.9% | 0.7% | -3.3%
COc1ccc(OC)c(N(C)S(=O)(=O)c2ccc3c(c2)NC(=O)CC(=O)N3)c1 | -12.9% | · | · | · | -10.6% | -0.9%
Cc1ccc(OCC(=O)OC2=C(C(=O)c3ccccc3)N(C)S(=O)(=O)c3ccccc32)cc1 | 3.7% | · | · | · | ? | ?
CN(C)c1ccc(CNC(=O)c2cc3ccccn3n2)cc1 | -24.0% | · | · | · | -9.5% | -11.5%
COc1ccc(NC(=O)Nc2ccc(N3CCOCC3)c3nonc23)c(OC)c1 | -20.8% | -14.1% | · | 10.5% | ? | -9.5%
Oc1cccc(Nc2nc(-c3ccccc3)nc3ccccc23)c1 | 7.08µM*[quencher] | · | · | · | -10.0% | 14.1µM*
O=C(Nn1c(Cc2ccccc2)nc2ccccc2c1=O)c1c(O)c2cccc3c2n(c1=O)CCC3 | -1.0% | 2.6% | · | 40.6% | 1.2% | -3.9%
COc1ccccc1N/C=C/c1onc(C)c1[N+](=O)[O-] | -12.3% | 1.2% | · | -8.9% | ? | 0.9%
CCn1c(=O)cc(SCC(=O)NCc2ccc(Cl)cc2)c2ccccc21 | -0.9% | · | · | · | 1.0% | 1.2%
CCCCSc1nnc2c(n1)OC(c1ccc(Br)s1)N(C(C)=O)c1ccccc1-2 (centres undefined) | ? | · | · | · | ? | -0.3%
COc1cccc(Nc2ccc(Nc3cccc(OC)c3)nn2)c1 | 12.6µM*[quencher] | -16.9% | ? | -25.0%[46.1 µM] | ? | 8.8%
COc1cc(O)c(C(C)=O)c(OC)c1 | -19.9% | 1.7% | · | · | -3.4% | -7.1%
Cc1ccc2c(c1)N(C(=O)N1CCC(C(=O)NCCc3ccc(Cl)cc3)CC1)CC(C)O2 (centres undefined) | 7.94µM*[quencher] | · | · | · | -3.6% | 7.2%
CCOC(=O)N1CCC(N2C(=O)c3ccccc3C2Nc2cccnc2)CC1 (centres undefined) | 12.3% | -5.6% | -85.7* | -13.8%[46.1 µM] | -0.3% | 2.2%
CSc1nsc(N/N=C/c2ccc3c(c2)OCO3)c1C#N | ? | ? | · | -7.1% | ? | -5.0%
